Most compounds without a hit are left out; they make up all but 1.2% or so of the library.
MmCpn inh: Inhibitors of TCP-1 ring complex (TRiC) of Methanococcus maripaludis (MmCpn): qHTS; Chaperonin Mm-Cpn (Methanococcus maripaludis); purified Mm-Cpn ATPase, ADP Transcreener TR-FRET; Potency, µM (top dose mostly 76.9 µM), actives largely listed as inhibitors; 330,000 tested, 0.031% active; AID 504842, 2011; also: nearly all actives have a fitted effect of over 80% in size
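Measured: ADP formation by purified Mm-CPN. Conditions: 25 nM protein, 10 uM ATP, Tris pH 7.4 with Mg2+, K+ and DTT, 37°C for 30 min. Detection: Transcreener HTRF after 30 min at room temperature.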
CCT chaperon mod: High-Throughput Screening for Modulators of Cytosolic Chaperonin Activity. purified chaperonin ATPase assay, HTRF ADP detection, 30 min. activity change, % (no concentration beside the values), hits read low. 360,000 tested, 0.3% active; in the data active = activity change below about -30%
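First, chaperonin was dispensed at 40 nM or 20 nM final depending on batch activity. Next, compounds were pinned at 76 uM and ATP added at 10 uM. After 30 min at 37 °C, ADP detection reagents ran 30 min at ambient temperature.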
gsp antagonist: qHTS for Antagonists of gsp, the Etiologic Mutation Responsible for Fibrous Dysplasia/McCune-Albright Syndrome: qHTS. AID 624288, 2012. gsp-mutant cells, cAMP HTRF, 30 min. 340,000 tested, 0.4% active. Potency, µM (titrated, usually from 76.9 µM), most hits filed as inhibitors; calls by dose curve; cell line not stated here;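 also: intracellular cAMP measured with PDE inhibitor Ro 20-1724 present during compound exposure; nearly all actives have a fitted effect of over 65% in size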
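Measurement of cellular cAMP by homogeneous time-resolved fluorescence following a 30 min compound exposure at 37C. The PDE inhibitor […] was present throughout; the assay buffer was DPBS with 0.05% BSA and 0.005% Tween 20.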
gsp agonist: qHTS for Agonist of gsp, the Etiologic Mutation Responsible for Fibrous Dysplasia/McCune-Albright Syndrome: qHTS | 340,000 tested, 0.13% active | Potency, µM (top dose mostly 76.9 µM), hits mostly activators | gsp mutant cells, cAMP HTRF, 30 min; active = well fitted activation curve with a large enough effect; inconclusive = small, poorly fitted or top-dose-only effect, or another doubt; inactive = no such curve, though single readings can be large or run the other way; cell line not stated here;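 also: phosphodiesterase inhibitor Ro 20-1724 added with compounds to block cAMP breakdown; nearly all actives have a fitted effect of over 60% in size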
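Cells stably selected in G418 were plated at 2000/well, grown 16-24 hr, then given compounds in DMSO with the PDE inhibitor […] (300 uM solution added) for 30 min at 37C; cAMP was read by HTRF.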
RXFP1 antag: qHTS Assay for Antagonists of the Relaxin Receptor RXFP1. HEK293-RXFP1, relaxin-stimulated cAMP HTRF, 30 min; stronger effect = lower value. AID 1259400, 2018. Relaxin receptor 1 (Homo sapiens), Q9HBX9. activity change, negative = inhibition, % at 57.5 µM. 350,000 tested, 0.59% active;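 active = activity change of -60% or lower, but not beyond a set lower limit; inconclusive = change between -60% and -40%, or beyond the set limit; inactive = change above -40%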
Target sequence (Q9HBX9 whole entry, looked up): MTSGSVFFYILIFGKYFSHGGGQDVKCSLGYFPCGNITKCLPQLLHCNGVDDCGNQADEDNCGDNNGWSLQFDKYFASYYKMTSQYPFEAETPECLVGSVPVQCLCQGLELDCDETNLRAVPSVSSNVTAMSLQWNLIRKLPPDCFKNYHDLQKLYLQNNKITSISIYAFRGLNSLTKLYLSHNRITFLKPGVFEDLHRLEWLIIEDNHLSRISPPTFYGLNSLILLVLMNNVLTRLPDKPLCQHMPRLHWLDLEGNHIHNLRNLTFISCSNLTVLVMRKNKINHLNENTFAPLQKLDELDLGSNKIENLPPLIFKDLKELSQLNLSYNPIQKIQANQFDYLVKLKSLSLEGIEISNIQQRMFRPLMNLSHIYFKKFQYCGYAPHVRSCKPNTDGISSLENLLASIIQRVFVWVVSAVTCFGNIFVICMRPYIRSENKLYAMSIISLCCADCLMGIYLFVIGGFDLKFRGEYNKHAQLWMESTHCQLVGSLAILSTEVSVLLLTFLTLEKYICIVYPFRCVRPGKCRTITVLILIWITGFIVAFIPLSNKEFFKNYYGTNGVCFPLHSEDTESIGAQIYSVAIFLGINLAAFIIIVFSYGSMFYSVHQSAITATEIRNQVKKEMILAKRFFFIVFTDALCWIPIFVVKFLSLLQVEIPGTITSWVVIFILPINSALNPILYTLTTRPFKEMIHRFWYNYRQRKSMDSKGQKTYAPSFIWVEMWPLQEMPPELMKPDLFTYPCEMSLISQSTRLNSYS
RXFP1 ag: qHTS Assay for Agonists of the Relaxin Receptor RXFP1; Potency, µM (top dose mostly 57.5 µM), hits mostly activators; HEK293T-RXFP1 cAMP TR-FRET, 30 min; response scale: percent of porcine relaxin response, buffer zero; 370,000 tested, 0.3% active; AID 2676, 2010; Relaxin receptor 1 (Homo sapiens), Q9HBX9; also: nearly all actives have a fitted effect of over 60% in size
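Agonist response is measured as cAMP accumulation in an RXFP1-transfected HEK293T line under PDE4 inhibition. Values are scaled between buffer-only and 29 nM porcine relaxin, and EC50s come from standard Hill equation fits.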
Of the large screens only hits and unclear results are named; the others gave an inactive call; ! = repeats disagree. Unless noted, calls follow the shape of the dose curve; as a rule, active = well fitted curve in the direction sought with a large enough effect; inconclusive = small, poorly fitted or top-dose-only effect, or another doubt; inactive = no such curve, though single readings can be large; an effect the other way counts as inactive or inconclusive.

Cc1cccc(N2CCN(C(=O)CS(=O)(=O)Cc3nc(-c4ccccc4C)oc3C)CC2C)c1 (stereo not given)	none (no result: MmCpn inh, CCT chaperon mod, gsp antagonist, gsp agonist, RXFP1 antag)
Cc1cc(C)cc(NC(=O)c2cc3c(=O)n(Cc4ccco4)ccc3nc2C)c1	none (no result: MmCpn inh, CCT chaperon mod, gsp antagonist, gsp agonist)
Cc1ccc(N(CC(=O)Nc2ccc(-c3nc4ccc(C)cc4s3)cc2)S(C)(=O)=O)cc1	MmCpn inh inconclusive, CCT chaperon mod -40
CCOc1cc(C)c(-c2onc(C(F)(F)F)c2-c2csc(C)n2)c(O)c1	gsp antagonist inconclusive, RXFP1 antag -84.1
COc1cc(/C=C2/CCCC(C(=O)C(F)(F)F)=C2O)ccc1O	none
CCN(Cc1ccccc1)S(=O)(=O)c1ccc2c(c1)NC(=O)CS2	gsp agonist inconclusive, RXFP1 antag -72.4
O=C(Cn1c(=O)nc(-c2ccccc2)c2ccccc21)NCCc1ccc(Cl)cc1	none (no result: MmCpn inh, CCT chaperon mod, gsp antagonist, gsp agonist)
CCOC(=O)c1c(-c2ccccc2)c[nH]c1C	RXFP1 antag -87.6 (no result: MmCpn inh, RXFP1 ag)
CCOCCCNC(=O)c1cn(CC)c2ccc(S(=O)(=O)N3CCCC3)cc2c1=O	CCT chaperon mod -52
Cc1cccc(Nc2nnc(-c3ccc(C)c(S(=O)(=O)N4CCN(C)CC4)c3)c3ccccc23)c1	none (no result: MmCpn inh, CCT chaperon mod, gsp antagonist, gsp agonist)
Cc1c(N/N=C(\C#N)C(=O)c2ccc(Cl)cc2)c(=O)n(-c2ccccc2)n1C	none
Cc1cccc(-n2c(-c3ccccc3)cn3c4c(=O)[nH]c(=O)n(C)c4nc23)c1	none (no result: MmCpn inh, CCT chaperon mod, gsp antagonist, gsp agonist, RXFP1 antag)
COc1ccc(C)cc1NC(=O)N1CCN(c2cc(-c3noc(C)n3)ccc2C)CC1	none (no result: MmCpn inh, CCT chaperon mod, gsp antagonist, gsp agonist, RXFP1 antag)
CCc1cc(=O)[nH]c(-n2[nH]c(-c3ccccc3)cc2=O)n1	none
CCO[C@H](Cc1ccc(OCCc2ccc(OS(C)(=O)=O)cc2)cc1)C(=O)O	none (no result: MmCpn inh, CCT chaperon mod, gsp antagonist, gsp agonist, RXFP1 ag)
c1ccc(Sc2ccccn2)cc1	none (no result: MmCpn inh, RXFP1 ag)
O=C(NNc1ccc([N+](=O)[O-])cc1[N+](=O)[O-])c1ccco1	MmCpn inh inconclusive, gsp antagonist 35.5µM
COc1cc(/C=C2\CCC/C(=C\c3ccc(O)c(OC)c3)C2=O)ccc1O	gsp antagonist inconclusive, RXFP1 antag -68.8
COc1cccc(CNc2ccc3[nH]c(=O)[nH]c3c2)c1OCc1ccccc1Cl	RXFP1 antag -74.8
CC(C)NCCCC1(C(N)=O)c2ccccc2-c2ccccc21	none (no result: MmCpn inh, CCT chaperon mod, gsp antagonist, gsp agonist, RXFP1 ag)
Cc1ccc(CSc2nc(=O)c3c(C)cc(C)nc3n2C2CC2)cc1	RXFP1 antag -62 (no result: MmCpn inh, CCT chaperon mod, gsp antagonist, gsp agonist)
Cc1nn2c(CN(C(=O)CN3CCOCC3)c3ccccc3)nnc2c2ccccc12	CCT chaperon mod -33.6
COc1ccc(N2CCN(C(CNC(=O)C(=O)NCCCO)c3ccco3)CC2)cc1 (stereo not given)	CCT chaperon mod -69, RXFP1 antag inconclusive
O=C(COc1ccc(Cl)cc1)Nc1nc(-c2ccc(S(=O)(=O)N3CCOCC3)cc2)cs1	MmCpn inh 44.7µM, gsp agonist inconclusive
CCC(=O)Nc1c(-c2ccccc2Cl)c(=O)c2ccccc2n1CC	gsp agonist 15.8µM
Cc1cc(C)nc(SCNC(=O)c2ccc(F)cc2)n1	CCT chaperon mod -32, gsp agonist inconclusive
COc1ccc(NC(=O)c2ccco2)cc1NC(=O)COc1cc(C)ccc1C(C)C	none (no result: MmCpn inh, CCT chaperon mod, gsp antagonist, gsp agonist, RXFP1 antag)
CN1CCN(C2(CNC(=O)c3ccc(C(C)(C)C)cc3)CCCCC2)CC1	none (no result: MmCpn inh, CCT chaperon mod, gsp antagonist, gsp agonist)
CN1CCN(C(=O)c2ccccc2NC(=O)c2ccccc2Br)CC1	none
Cc1cccc(OCC(=O)NNc2c3ccccc3nc3ccccc23)c1	gsp antagonist 22.4µM, RXFP1 antag inconclusive
COc1ccc(CCC(=O)Nc2cccc(S(=O)(=O)N3CCOCC3)c2)cc1OC	none
CC(=O)NCCNC(=O)c1ccc(Sc2ccccc2)c([N+](=O)[O-])c1	CCT chaperon mod -33.0
NC(=O)C1CCN(c2nc(-c3ccc(Cl)cc3)cs2)CC1	none (no result: CCT chaperon mod, gsp antagonist, gsp agonist, RXFP1 antag, RXFP1 ag)
CCS(=O)(=O)c1nc(S(=O)(=O)c2ccc(C)cc2)c(NCc2ccccc2Cl)s1	none (no result: MmCpn inh, CCT chaperon mod, gsp antagonist, gsp agonist)
COc1cccc(-c2nnc(NC(=O)c3ccc(S(=O)(=O)N4CC(C)OC(C)C4)cc3)o2)c1 (stereo not given)	gsp antagonist 35.5µM
O=C(O)CCNc1ccc(NCCC(=O)O)c2c1C(=O)c1ccccc1C2=O	MmCpn inh 45µM, gsp antagonist inconclusive, gsp agonist inconclusive, RXFP1 antag -63
